Measured values as given in PubChem BioAssay (NCI).
Compounds without any hit were thinned out: in the full panel of roughly 83,000, 20% have a hit.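 For each line, cells grew in 96-well plates with the test compound present at a single concentration for 48 hours.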 The source made the active and inactive calls. Rule for the calls: active = growth percent below 10; inactive = the rest.

How the values were obtained:
Assay in all cases: NCI-60 one-dose screen, 48 h (100 = growth as untreated, 0 = no growth, -100 = all killed)
Settings in all cases: 10 µM unless noted
SR leukemia = test system: SR leukemia
RPMI-8226 leukemia = test system: RPMI-8226 leukemia
OVCAR-8 ovarian = test system: OVCAR-8 ovarian
OVCAR-5 ovarian = test system: OVCAR-5 ovarian
OVCAR-4 ovarian = test system: OVCAR-4 ovarian
SK-OV-3 ovarian = test system: SK-OV-3 ovarian
IGROV1 ovarian = test system: IGROV1 ovarian
OVCAR-3 ovarian = test system: OVCAR-3 ovarian
HS 578T breast = test system: HS 578T breast
NCI/ADR-RES ovarian = test system: NCI/ADR-RES ovarian

Measured: growth

O=C(Nc1ccc(S(=O)(=O)N2CCCCC2)cc1)C(Cl)Cl
inactive: SR leukemia 95.7% | RPMI-8226 leukemia 110% | OVCAR-8 ovarian 111% | OVCAR-5 ovarian 127% | OVCAR-4 ovarian 104% | SK-OV-3 ovarian 118% | IGROV1 ovarian 135% | OVCAR-3 ovarian 114% | HS 578T breast 119% | NCI/ADR-RES ovarian 114%

O=C(CSc1nc2sc3c(c2c(=O)n1-c1ccc(Cl)cc1)CCCC3)N/N=C/C=C/c1ccccc1
active: SR leukemia -23.2% | RPMI-8226 leukemia -0.68% | OVCAR-8 ovarian -51.3% | OVCAR-5 ovarian -38.9% | OVCAR-4 ovarian -31% | SK-OV-3 ovarian -11.2% | IGROV1 ovarian -5.52% | HS 578T breast -16.9% | NCI/ADR-RES ovarian -10.7%
inactive: OVCAR-3 ovarian 78.3%

COc1ccc(S(=O)(=O)Nc2ccc(-c3ccc4c(c3)NC(=O)/C4=C\c3ccc[nH]3)cc2)cc1OC
inactive: RPMI-8226 leukemia 39.4% | OVCAR-5 ovarian 18.5% | SK-OV-3 ovarian 27.1% | IGROV1 ovarian 29.3% | OVCAR-3 ovarian 57.2% | HS 578T breast 23.4% | NCI/ADR-RES ovarian 22.1%
active: SR leukemia 8.03% | OVCAR-8 ovarian 1.66% | OVCAR-4 ovarian 8.08%

Cc1ccc(N=Nc2c(N)nn3c(-c4cc5ccccc5oc4=O)ccnc23)cc1
active: RPMI-8226 leukemia 9.76%
inactive: SR leukemia 75.7% | OVCAR-8 ovarian 51.4% | OVCAR-5 ovarian 54.6% | OVCAR-4 ovarian 77.9% | SK-OV-3 ovarian 99.9% | IGROV1 ovarian 32.4% | OVCAR-3 ovarian 37.4% | HS 578T breast 62.6% | NCI/ADR-RES ovarian 27%

O=C(Nc1ccc(F)cc1)Nc1nc2ccc([N+](=O)[O-])cc2s1
active: RPMI-8226 leukemia -23.5% | SK-OV-3 ovarian -5.21% | HS 578T breast -8.39% | NCI/ADR-RES ovarian 6.37%
inactive: SR leukemia 12.9% | OVCAR-8 ovarian 11.4% | OVCAR-5 ovarian 24% | OVCAR-4 ovarian 16.4% | IGROV1 ovarian 27.1% | OVCAR-3 ovarian 22.6%

COc1cc2cc(C(=O)N3C[C@@H](CCl)c4c3cc(OC(=O)N(C)CCSSCCN3CCOCC3)c3ccccc43)[nH]c2c(OC)c1OC
active: SR leukemia -23.5% | RPMI-8226 leukemia -11.5% | OVCAR-8 ovarian -41.4% | OVCAR-5 ovarian -42.8% | OVCAR-4 ovarian -36.7% | SK-OV-3 ovarian -30% | IGROV1 ovarian -27.6% | OVCAR-3 ovarian -1.85% | HS 578T breast -15.2% | NCI/ADR-RES ovarian -33.4%

Cc1cc(Cl)ccc1NC(=O)Nc1ccc(-c2ccc3c(c2)NC(=O)/C3=C\c2ccc[nH]2)cc1
inactive: SR leukemia 69.3% | RPMI-8226 leukemia 100% | OVCAR-8 ovarian 104% | OVCAR-5 ovarian 108% | OVCAR-4 ovarian 84.7% | SK-OV-3 ovarian 125% | IGROV1 ovarian 96.2% | OVCAR-3 ovarian 119% | HS 578T breast 102% | NCI/ADR-RES ovarian 104%

COc1ccc(/C=C/C(=O)c2ccc(S(=O)(=O)NCCNc3nc(N(C)C)nc(N4CCOCC4)n3)cc2)cc1
inactive: SR leukemia 13.8% | RPMI-8226 leukemia 14% | OVCAR-8 ovarian 98.5% | OVCAR-5 ovarian 95.4% | OVCAR-4 ovarian 94.1% | SK-OV-3 ovarian 101% | IGROV1 ovarian 98.5% | OVCAR-3 ovarian 100% | HS 578T breast 104% | NCI/ADR-RES ovarian 89.7%

c1n[nH]cc1-c1nc2ccc3[nH]ncc3c2c2c1CC1(CC2)COC1
active: SR leukemia 5.21% | HS 578T breast 0.359%
inactive: RPMI-8226 leukemia 71.4% | OVCAR-8 ovarian 52% | OVCAR-5 ovarian 107% | OVCAR-4 ovarian 89.7% | SK-OV-3 ovarian 21.7% | IGROV1 ovarian 55.4% | OVCAR-3 ovarian 43.8% | NCI/ADR-RES ovarian 108%

COc1cc(/C=C/C(=O)c2cnn(-c3cc(=O)[nH]c4ccc(C)cc34)c2C)cc(OC)c1OC
inactive: OVCAR-8 ovarian 11.5% | OVCAR-4 ovarian 39.3% | SK-OV-3 ovarian 24.7% | HS 578T breast 52.5%
active: SR leukemia -8.63% | RPMI-8226 leukemia -40.2% | OVCAR-5 ovarian -37.3% | IGROV1 ovarian -1.52% | OVCAR-3 ovarian -50.1% | NCI/ADR-RES ovarian -11.1%

COC(=O)c1cccc(Oc2ccc(NC(=O)Nc3cc(C(F)(F)F)ccc3F)cc2)c1
active: HS 578T breast 4.44%
inactive: SR leukemia 26.9% | RPMI-8226 leukemia 62.8% | OVCAR-8 ovarian 40.3% | OVCAR-5 ovarian 87.1% | OVCAR-4 ovarian 55.4% | SK-OV-3 ovarian 87.6% | IGROV1 ovarian 56.7% | OVCAR-3 ovarian 78.5% | NCI/ADR-RES ovarian 73.9%

Nc1cc2ccccc2c(=O)n1NC(=O)c1ccccc1
inactive: SR leukemia 84.3% | RPMI-8226 leukemia 94.2% | OVCAR-8 ovarian 104% | OVCAR-5 ovarian 107% | OVCAR-4 ovarian 98.6% | SK-OV-3 ovarian 93.5% | IGROV1 ovarian 90.2% | OVCAR-3 ovarian 70.6% | HS 578T breast 91.4% | NCI/ADR-RES ovarian 102%

Nc1ccc(-c2ccc3ncnc(N4CCc5cc(F)c(Cl)cc54)c3c2)cn1
inactive: OVCAR-8 ovarian 42.5% | OVCAR-5 ovarian 20.6% | OVCAR-4 ovarian 34.6% | NCI/ADR-RES ovarian 30%
active: SR leukemia 0.174% | RPMI-8226 leukemia 6.22% | SK-OV-3 ovarian 1.92% | IGROV1 ovarian -46% | OVCAR-3 ovarian 4.61% | HS 578T breast -15.8%

CN(C)c1nc(NCCNS(=O)(=O)c2ccc(C(=O)/C=C/c3ccc(C(F)(F)F)cc3)cc2)nc(N2CCOCC2)n1
active: SR leukemia -23% | RPMI-8226 leukemia -44.2% | OVCAR-8 ovarian 1.73% | OVCAR-5 ovarian 5.43% | IGROV1 ovarian -93.9% | OVCAR-3 ovarian -43% | NCI/ADR-RES ovarian -31.5%
inactive: OVCAR-4 ovarian 56.5% | SK-OV-3 ovarian 76.2% | HS 578T breast 67.8%

O=C(NNC(=S)NCCc1ccccc1)c1ccc(OCc2nc3ccc(Cl)cc3[nH]2)cc1
inactive: SR leukemia 54.2% | RPMI-8226 leukemia 49.1% | OVCAR-8 ovarian 86.2% | OVCAR-5 ovarian 113% | OVCAR-4 ovarian 49.7% | SK-OV-3 ovarian 102% | IGROV1 ovarian 80.3% | OVCAR-3 ovarian 68.2% | HS 578T breast 81.2% | NCI/ADR-RES ovarian 93.9%

CN(C)CCCNC(=S)Nc1ccc(/C=C/c2ccc(Cl)cc2)cc1
inactive: OVCAR-3 ovarian 23.6% | HS 578T breast 11.7%
active: SR leukemia -1.02% | RPMI-8226 leukemia 3.25% | OVCAR-8 ovarian -40.8% | OVCAR-5 ovarian -99.6% | OVCAR-4 ovarian -68.2% | SK-OV-3 ovarian -56.9% | IGROV1 ovarian -70.4% | NCI/ADR-RES ovarian -43.6%

O=C(N/N=C/c1c[nH]c2ccccc12)Nc1ccccc1Cl
active: SR leukemia 5.61% | RPMI-8226 leukemia 7.68% | OVCAR-8 ovarian -7.94% | OVCAR-3 ovarian -28.4% | HS 578T breast 8.49% | NCI/ADR-RES ovarian -9.92%
inactive: OVCAR-5 ovarian 23.1% | OVCAR-4 ovarian 53.9% | SK-OV-3 ovarian 15.4% | IGROV1 ovarian 19.9%

Cc1nn(-c2ccccc2)c2nc(C)n(CC(=O)N/N=C/c3cccc([N+](=O)[O-])c3)c(=O)c12
inactive: SR leukemia 85.8% | RPMI-8226 leukemia 85.3% | OVCAR-8 ovarian 98.5% | OVCAR-5 ovarian 109% | OVCAR-4 ovarian 91.2% | SK-OV-3 ovarian 92.8% | IGROV1 ovarian 91.8% | OVCAR-3 ovarian 106% | HS 578T breast 92.7% | NCI/ADR-RES ovarian 97%

Nc1cc(-c2c[nH]c3ccc(F)cc23)nc2cc(-c3c[nH]c4ccccc34)nn12
active: RPMI-8226 leukemia -1.51% | OVCAR-8 ovarian 4.46% | OVCAR-5 ovarian 1.01%
inactive: SR leukemia 15.4% | OVCAR-4 ovarian 47.8% | SK-OV-3 ovarian 18.5% | IGROV1 ovarian 16.2% | OVCAR-3 ovarian 28.8% | HS 578T breast 20.7% | NCI/ADR-RES ovarian 10.7%

CCC1(OC(=O)c2ccccc2SSCCOC(=O)CCCCC2SCC3NC(=O)NC32)C(=O)OCc2c1cc1n(c2=O)Cc2cc3ccccc3nc2-1 (stereo not given)
inactive: RPMI-8226 leukemia 33.1% | OVCAR-8 ovarian 37.4% | OVCAR-5 ovarian 97% | OVCAR-4 ovarian 66% | SK-OV-3 ovarian 46.3% | IGROV1 ovarian 75.3% | OVCAR-3 ovarian 72.7% | HS 578T breast 82.9% | NCI/ADR-RES ovarian 24.2%
active: SR leukemia 3.84%

Cc1ccc2nc(COc3ccc(C(=O)NNC(=O)Nc4ccc(Cl)c(C(F)(F)F)c4)cc3)[nH]c2c1
inactive: SR leukemia 16.8% | RPMI-8226 leukemia 59.5% | OVCAR-8 ovarian 10.7% | OVCAR-5 ovarian 66.9% | OVCAR-4 ovarian 74% | SK-OV-3 ovarian 70.9% | IGROV1 ovarian 52.2% | OVCAR-3 ovarian 28.9% | HS 578T breast 39.7% | NCI/ADR-RES ovarian 95.8%

Cc1cc(C2(c3cc(C)c(OCC(O)CNc4c(C)n(C)n(-c5ccccc5)c4=O)cc3C(C)C)OC(=O)c3ccccc32)c(C(C)C)cc1OCC(O)CNc1c(C)n(C)n(-c2ccccc2)c1=O (stereo not given)
active: SR leukemia 5.65%
inactive: RPMI-8226 leukemia 24.4% | OVCAR-8 ovarian 33.1% | OVCAR-5 ovarian 50.9% | OVCAR-4 ovarian 38.6% | SK-OV-3 ovarian 67.5% | IGROV1 ovarian 43.1% | OVCAR-3 ovarian 15.5% | HS 578T breast 22.1% | NCI/ADR-RES ovarian 58%

COc1ccc(-c2cc(-c3cc(OC)c(OC)c(OC)c3)[nH]c(=O)c2C#N)cc1
active: OVCAR-4 ovarian 7.74%
inactive: SR leukemia 80.8% | RPMI-8226 leukemia 72.2% | OVCAR-8 ovarian 13.4% | OVCAR-5 ovarian 79.1% | SK-OV-3 ovarian 30.7% | IGROV1 ovarian 36.7% | OVCAR-3 ovarian 102% | HS 578T breast 24.2% | NCI/ADR-RES ovarian 42.2%

COc1ccc(N=Nc2c(N)nn3c(-c4ccc5c(c4)C=S=C5)ccnc23)cc1
active: RPMI-8226 leukemia 9.87% | NCI/ADR-RES ovarian 3.61%
inactive: SR leukemia 33.9% | OVCAR-8 ovarian 28.8% | OVCAR-5 ovarian 80.4% | OVCAR-4 ovarian 24.3% | SK-OV-3 ovarian 68.7% | IGROV1 ovarian 27% | OVCAR-3 ovarian 48.4% | HS 578T breast 24.7%

COc1cc(C2CC(c3ccc(Cl)cc3)=Nc3c(N)nc(N)nc3N2)ccc1Oc1nc(Nc2ccc(F)cc2)nc(N(C)C)n1 (stereo not given)
inactive: RPMI-8226 leukemia 15% | OVCAR-8 ovarian 65% | OVCAR-5 ovarian 96.6% | OVCAR-4 ovarian 29% | SK-OV-3 ovarian 79.3% | IGROV1 ovarian 34% | OVCAR-3 ovarian 65% | HS 578T breast 54% | NCI/ADR-RES ovarian 41.4%
active: SR leukemia -47.5%

Cn1cc(-c2cc3nc(-c4cn(C)c5ncccc45)cc(N)n3n2)c2cc(F)ccc21
active: SR leukemia -31.3%
inactive: RPMI-8226 leukemia 38.1% | OVCAR-8 ovarian 11.5% | OVCAR-5 ovarian 47.9% | OVCAR-4 ovarian 20.2% | SK-OV-3 ovarian 24.4% | IGROV1 ovarian 31.9% | OVCAR-3 ovarian 43.9% | HS 578T breast 47.2% | NCI/ADR-RES ovarian 28.3%
